According to article PMC5540273 (PLoS ONE, 2017):
“And” between values parts separate entries of the source, which are not always exact repeats. Equal values may be shown once. Read-outs that look alike come from different tables or passages of the source.

Experiments:
TAOK2 = settings: concentration: 1 μM, replicates: in singlicate, n = 1
TAOK3 = settings: concentration: 1 μM, replicates: in singlicate, n = 1
TBK1 = settings: concentration: 1 μM, replicates: in singlicate, n = 1
TEC = settings: concentration: 1 μM, replicates: in singlicate, n = 1
TESK1 = settings: concentration: 1 μM, replicates: in singlicate, n = 1
TGFBR1 = settings: n = 1
TGFBR2 = settings: concentration: 1 μM, replicates: in singlicate, n = 1
TIE1 = settings: concentration: 1 μM, replicates: in singlicate; n = 1
TIE2 = tested on: T1, TIE2; settings: concentration: 1 μM, replicates: in singlicate; n = 1
T1 construct: gene TEK

TLK1 = settings: concentration: 1 μM, replicates: in singlicate, n = 1
[1] = concentration: 1 μM, replicates: in singlicate
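Note: KINOMEscan kinase panel screen.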

Compound	%Inh (TAOK2)	%Inh (TAOK3)	%Inh (TBK1)	%Inh (TEC)	%Inh (TESK1)	%Inh (TGFBR1; [1])	%Inh (TGFBR2)	%Inh (TIE1)	%Inh (TIE2)	%Inh (TLK1)	%Inh (TGFBR1; 1 µM)	%Inh (TAOK2; 1 µM)	%Inh (TAOK3; 1 µM)	%Inh (TBK1; 1 µM)	%Inh (TEC; 1 µM)	%Inh (TESK1; 1 µM)	%Inh (TGFBR1; concentration: 1 μM, replicates: in singlicate, 1 µM)	%Inh (TGFBR2; 1 µM)	%Inh (TLK1; 1 µM)
Cc1c2ccc(N(C)c3ccnc(Nc4cccc(S(N)(=O)=O)c4)n3)cc2nn1Cc1ccccc1.Cl.Cl [GW787226]	72%	0%	35%	11%	15%	0%	63%	92.2%	77%	0%									
CSc1ccc(-c2cc3ncnc(SCC(=O)O)c3s2)cc1	0%	0%	0%	0%	0%	0%	12%	0%	0%	2%									
Cc1nnc(-c2ccc(C)c(-c3ccc(C(=O)Nc4ccc(NS(C)(=O)=O)cc4)cc3)c2)o1 [GW702865]	0%	0%	10%	0%	11%	0%	0%	0%	0%	0%									
O=C1NC(=O)C(N2CCc3ccccc32)=C1c1cccc(Cl)c1 [SB-408010]	0%	0%	0%	0%	30%	0%	1%	0%	12%	10%									
NS(=O)(=O)CCc1cccc(Nc2nccc(-c3c(-c4cccc(NC(=O)c5c(F)cccc5F)c4)nn4ccccc34)n2)c1 [GSK336735]	32%	88%	15%	95.6%	50%	3%	20%	96.8%	91.1%	8%									
O=c1cc(N2CCOCC2)nc2n(Cc3cccc(Cl)c3Cl)c(C3CC3)nn12 [GSK2358994]	0%	0%	26%	13%	14%	0%	10%	0%	0%	25%									
COc1ccc(Nc2nccc(N3CCC(NC(=O)Nc4cccc(C(C)=O)c4)C3)n2)cc1 (stereo not drawn) [GSK1379731]	0%	0%	0%	0%	30%	0%	0%	0%	0%	0%									
O=c1cc(N2CCOCC2)nc2n(Cc3cccc(F)c3)ccn12 [GSK2297430]	0%	0%	0%	0%	19%	0%	13%	7%	0%	6%									
COc1cc2ncn(-c3cc(OCc4sccc4Cl)c(C(N)=O)s3)c2cc1OC [GSK448459]	0%	0%	15%	5%	0%	11%	0%	36%	0%	0%									
O=C(Nc1cccc(-c2nn3ncccc3c2-c2ccnc(Nc3cccc(C(F)(F)F)c3)n2)c1)c1c(F)cccc1F [GSK299495]	41%	63%	6%	96.8%	15%	8%	1%	10%	0%	0%									
Cc1nnc(-c2ccc3occ(-c4ccc(C(C)O)cc4)c3c2)o1 (stereo not drawn)	8%	0%	30%	0%	3%	3%	69%	18%	16%	0%									
NCC(NC(=O)c1cc(-c2cn[nH]c2)c(-c2ccnc3[nH]ccc23)s1)c1ccccc1.O=C(O)C(F)(F)F.O=C(O)C(F)(F)F (stereo not drawn) [GSK1325775]	40%	40%	20%	1%	18%	4%	0%	6%	0%	5%									
CCn1cnc2c(N)ncnc21 [GW345098]	4%	0%	39%	11%	4%	0%	12%	6%	2%	22%									
c1ccc(-c2n[nH]cc2-c2ccnc3ccccc23)nc1 [GW271431]	0%	0%	12%	0%	20%		72%	3%	0%	2%	90.1%								
Cl.Cl.Cl.Fc1ccc(-c2ncn(C3CCNCC3)c2-c2ccnc(Nc3ccccc3)n2)cc1 [SB-238039]								0%	0%			78% and 0%	91.5% and 57%	36% and 0%	12% and 0%	8% and 0%	61% and 29%	16% and 12%	4% and 19%
CC(=O)Nc1ccc(COc2ccc(Nc3ccnc4cc(-c5ccccn5)ccc34)cc2)cc1.Cl [GW440148]	0%	0%	21%	0%	9%	8%	28%	26%	6%	38%									
Cc1cccc(-c2nc(-c3ccc(S(C)(=O)=O)cc3)sc2-c2ccncc2)c1	0%	0%	0%	26%	0%	16%	0%	0%	0%	13%									

Compound	%Inh (TAOK2)	%Inh (TAOK3)	%Inh (TBK1)	%Inh (TEC)	%Inh (TESK1)	%Inh (TGFBR1; [1])	%Inh (TGFBR2)	%Inh (TIE1)	%Inh (TIE2)	%Inh (TLK1)	%Inh (TGFBR1; 1 µM)	%Inh (TAOK2; 1 µM)	%Inh (TAOK3; 1 µM)	%Inh (TBK1; 1 µM)	%Inh (TEC; 1 µM)	%Inh (TESK1; 1 µM)	%Inh (TGFBR1; concentration: 1 μM, replicates: in singlicate, 1 µM)	%Inh (TGFBR2; 1 µM)	%Inh (TLK1; 1 µM)
NS(=O)(=O)c1cccc(-c2ccc3ncc(N4CCOCC4)nc3c2)c1 [GSK1535721]	0%	4%	17%	18%	0%	6%	0%	0%	0%	9%									
CC(C)(C)n1cnc2c(N)ncnc21 [SKF-97359]	0%	0%	19%	0%	0%	30%	0%	0%	17%	67%									
Fc1ccc(-c2ncn(CCCN3CCOCC3)c2-c2cccnc2)cc1 [SB-211743]	34%	0%	43%	9%	5%	26%	12%	9%	0%	0%									
COCCNC(=O)c1ccc(-c2cc(C(=O)NC3CC3)cc(F)c2C)cc1 [GW868318]	16%	32%	34%	11%	26%	0%	6%	17%	17%	14%									
Cc1cn2c(=O)cc(N3CCOCC3)nc2n1Cc1cccc(Cl)c1Cl [GSK2334006]	0%	0%	0%	12%	17%	15%	0%	50%	19%	17%									
Cc1ccc(C(=O)NCC(N)=O)cc1-n1c(C)cc(OCc2ccc(F)cc2F)c(Br)c1=O	7%	0%	36%	13%	31%	36%	26%	0%	0%	0%									
COc1ccc(CNC(=O)NC2CCN(c3ccnc(Nc4ccc(OC)cc4)n3)C2)cc1 (stereo not drawn) [GSK1379727]	7%	0%	0%	0%	16%	38%	0%	17%	0%	0%									
COc1cc2c(cc1OCCN1CCN(C)CC1)ncc1c3ccc(C#N)cc3[nH]c21	13%	0%	83%	0%	0%	0%	0%	0%	6%	37%									
CN1c2ccc(NCc3ccc(F)cc3)cc2-c2c(cnn2C)S1(=O)=O	26%	0%	0%	0%	14%	2%	16%	8%	0%	13%									
Fc1ccc(-c2nn3c(OCC(F)(F)F)cccc3c2-c2ccncc2)cc1 [GW514784]	0%	0%	0%	0%	13%	39%	55%	0%	0%	0%									
O=C(NOCC1CC1)c1ccc(F)c(F)c1Nc1ccc(I)cc1Cl	0%	0%	0%	0%	4%	0%	0%	0%	0%	3%									
COc1ccc(S(=O)(=O)NC2CCN(c3cc(C)nc(Nc4cccc(C#N)c4)n3)CC2)cc1.O=C(O)C(F)(F)F [GSK1653539]	0%	0%	11%	10%	5%	0%	0%	0%	0%	8%									
[2H]C([2H])(c1cccc(C(F)(F)F)c1C)n1ccn2c(=O)nc(N3CCOCC3)cc12 [GSK2336394]	0%	0%	10%	0%	26%	5%	32%	11%	0%	0%									
CN(C1=C(c2ccccc2)C(=O)NC1=O)c1ccccc1 [SB-334860]	0%	0%	29%	7%	67%	26%	0%	0%	5%	20%									
O=C(NCCNc1ccnc(Nc2ccc(F)cc2)n1)c1cc2ccccc2s1 [GSK1379874]	0%	0%	17%	8%	97.2%	7%	0%	0%	0%	0%									
Cc1ccc(NC(=O)c2ccnc(N3CCN(C)CC3)c2)cc1-c1ccc(C(=O)NCC2CC2)cc1 [GW775604]	13%	0%	13%	0%	0%	25%	0%	2%	0%	0%									
